B2AR ag: agonists of human beta-2 adrenergic receptor inducing internalization. AID 504454. response, % (no concentration beside the values). 340,000 tested, 0.43% active. Am2.2-beta2AR cells, FAP receptor internalization, flow cytometry. P07550;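 active means response above a set limit, near 3 SD of response in nonfluorescent compounds, cut at about 42% in these data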
ABHD5-PLIN5 inh: inhibitors of human ABHD5-perilipin-5 interaction; Q00G26+Q8WTS1; Split G. princeps luciferase complementation, luminescence, 4 h; inhibition, % at 4 µM; 360,000 tested, 0.78% active;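 active means inhibition above the mean inhibition across every tested compound plus 3 SD, cut at about 22% in these data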
Target sequence (Q00G26 whole entry, looked up): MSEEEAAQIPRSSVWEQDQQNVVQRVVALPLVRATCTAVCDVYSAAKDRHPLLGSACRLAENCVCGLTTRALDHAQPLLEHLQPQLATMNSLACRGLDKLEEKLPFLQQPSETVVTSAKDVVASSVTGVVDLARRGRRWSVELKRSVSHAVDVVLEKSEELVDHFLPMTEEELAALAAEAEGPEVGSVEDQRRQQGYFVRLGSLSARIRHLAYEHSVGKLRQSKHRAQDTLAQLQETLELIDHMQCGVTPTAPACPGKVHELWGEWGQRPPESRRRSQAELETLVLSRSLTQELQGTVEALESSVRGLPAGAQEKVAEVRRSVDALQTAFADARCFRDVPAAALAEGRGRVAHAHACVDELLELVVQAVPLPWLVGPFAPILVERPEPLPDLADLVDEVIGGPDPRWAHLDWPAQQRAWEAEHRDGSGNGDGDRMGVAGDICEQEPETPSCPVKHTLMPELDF
Target sequence (Q8WTS1 whole entry, looked up): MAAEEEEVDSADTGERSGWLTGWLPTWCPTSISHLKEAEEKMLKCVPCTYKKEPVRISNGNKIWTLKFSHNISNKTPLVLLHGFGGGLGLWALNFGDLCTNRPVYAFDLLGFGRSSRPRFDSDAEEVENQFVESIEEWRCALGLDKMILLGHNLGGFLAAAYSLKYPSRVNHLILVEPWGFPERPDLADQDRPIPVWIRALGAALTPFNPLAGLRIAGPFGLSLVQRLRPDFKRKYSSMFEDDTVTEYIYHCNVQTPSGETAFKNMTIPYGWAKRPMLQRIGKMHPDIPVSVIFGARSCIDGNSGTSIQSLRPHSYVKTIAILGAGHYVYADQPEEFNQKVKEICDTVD
NTR1 ag: NTR1 (human) agonism. NTR1-U2OS beta-arrestin-GFP spot imaging, agonist mode. activation, % at 20 µM. 330,000 tested, 0.17% active. AID 493036;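 active means activation at or above 40% of the spot to cytoplasm intensity ratio, with at least 20 cells analyzed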
Granule exo inh: lytic granule exocytosis inhibition; inhibition, % at 10 µM; TALL-104 LAMP-1 surface exposure, flow cytometry; cells stimulated with thapsigargin and PMA; 360,000 tested, 0.66% active;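 active means inhibition above about 55%, limit read from the data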
HTR2A ag: agonists of mouse serotonin 5-HT2A receptor (HTR2A); AID 624169; 360,000 tested, 0.66% active; P35363; CHO-K1 mHTR2A beta-arrestin complementation, luminescence; percent of 30 µM serotonin response; activation, % at 7.6 µM;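 active means activation above a run cutoff, the mean activation of all tested compounds plus 3 SD, cut at about 14% in these data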
Exocytosis CP01: blocks lytic granule exocytosis | shares compounds with Granule exo inh | TALL-104 cells, LAMP-1 externalization, flow cytometry; stimulated with PMA plus thapsigargin | inhibition, % at 10 µM | 1,500 tested, 11% active; in the data active means inhibition above about 60%
Large screens that a line does not name were inactive (follow-up assays come after a bar, where shown). Rows were chosen to be rich in hits. Some 2.3% of all compounds tested hit in one or more screens of this group.

CCOC(=O)C1=C(C)NC(C)=C(C(=O)OCC)C1/C=C/c1ccccc1OC	none
CCNC(=S)Nc1ccc2cn[nH]c2c1	none
CCCCCCCCN1C(=O)[C@H](CC(=O)NCCCC)C[C@@]2(C(=O)OC)CC(C)(C)CC=C12	none (no result: B2AR ag, NTR1 ag)
CCN(CC)c1cc(C)c2cc(NC(=O)c3cccs3)ccc2n1	Granule exo inh 67 | Exocytosis CP01 inactive
Cc1cc(=O)[nH]c(N/N=C/c2ccc(Cl)cc2Cl)n1	none
Cc1c(O)nc(SCC(=O)Nc2nccs2)n(-c2ccccc2F)c1=O	none
O=C(COC(=O)C1CC(O)CN1S(=O)(=O)c1ccc(Cl)cc1)c1ccccc1 (configuration not stated)	none
CCN(c1ccccc1)S(=O)(=O)c1ccc(OC)c(NC(=O)CNCCc2ccccc2)c1	Granule exo inh 85 | Exocytosis CP01 inactive
O=C(Nc1cccc(-c2nc3ncccc3o2)c1)c1sc2ccccc2c1Cl	none
COc1cccc(/C=C(/C(=O)OCC(N)=O)c2ccccc2)c1	none
CCC(=O)NC(c1ccccc1OC)c1ccc2cccnc2c1O (configuration not stated)	none
O=C(NCc1ccc(F)cc1)C(=O)NCC1OCCN1S(=O)(=O)c1cc(F)ccc1F (configuration not stated)	none (no result: B2AR ag, NTR1 ag)
Cc1cc(Nc2cccc(Cl)c2)c2ccccc2n1	Granule exo inh 78 | Exocytosis CP01 inactive
COc1ccccc1Cc1c(-c2ccco2)nc2c3ccccc3ccn12	Granule exo inh 76 (no result: B2AR ag, NTR1 ag) | Exocytosis CP01 inactive
COC(=O)[C@]12CCCCC=C1N(Cc1cccc3ccccc13)C(=O)[C@H](CC(=O)NCc1ccc(OC)c(OC)c1)C2	Granule exo inh 70 (no result: B2AR ag, NTR1 ag) | Exocytosis CP01 97
CCOc1ccc(CCNC(=O)COC(=O)CSc2ccc(C)cc2)cc1OCC	none
O=C1CC/C=C\C[C@@H](CC(=O)N(CCO)Cc2ccccc2)C(=O)N[C@H](Cc2ccccc2)CO1	Granule exo inh 81 | Exocytosis CP01 inactive
O=C(Cc1ccc(Cl)cc1)Nc1ccc(CN2CCCCC2)cc1	Granule exo inh 56 | Exocytosis CP01 inactive
COC(=O)C1=C(C)N(Cc2ccco2)C(=O)N[C@@H]1c1ccc(Br)cc1	Granule exo inh 56 | Exocytosis CP01 inactive
COc1ccc(N(CC(=O)Nc2cc(C)on2)S(=O)(=O)c2cc(C)ccc2C)cc1	Granule exo inh 57 | Exocytosis CP01 inactive
COc1ccc(N(CC(=O)NC(C)c2ccccc2)S(=O)(=O)c2ccc(C)cc2)cc1 (configuration not stated)	Granule exo inh 87 | Exocytosis CP01 inactive
COC(=O)c1ccccc1SC(CC(=O)c1ccccc1)c1ccc(F)cc1 (configuration not stated)	none
COc1cc(NC(=O)c2cc(-c3ccccc3Cl)on2)cc(OC)c1OC	Granule exo inh 69 | Exocytosis CP01 inactive
O=C(c1cccc(C(F)(F)F)c1)N1CCC(=O)N(C(CO)Cc2ccccc2)CC1 (configuration not stated)	Granule exo inh 80 | Exocytosis CP01 inactive
COc1cc(CN(C)CC2CCCN(CCc3cccc(C(F)(F)F)c3)C2)ccc1O (configuration not stated)	Granule exo inh 56 | Exocytosis CP01 inactive
O/N=C/c1cc(Cl)ccc1OCc1cccc2ccccc12	none (no result: B2AR ag, ABHD5-PLIN5 inh, Granule exo inh, HTR2A ag)
Cc1cccc(C)c1-n1nnnc1C(c1ccnc2ccccc12)N1CCN(C(=O)OC(C)(C)C)CC1 (configuration not stated)	none (no result: B2AR ag, NTR1 ag)
Oc1ccc(-c2csc(-c3c[nH]c4ccccc34)n2)c(O)c1	none
CS(=O)(=O)N(CC(=O)Nc1cccc(Cl)c1)c1ccccc1Cl	Granule exo inh 85 | Exocytosis CP01 inactive
Oc1ccccc1-c1nc(NC2CCCC2)c2ccccc2n1	Granule exo inh 64 | Exocytosis CP01 inactive
COC(=O)[C@]12CCCCC=C1N(CCc1ccc(OC)c(OC)c1)C(=O)[C@H](CC(=O)NCc1cccc3ccccc13)C2	none (no result: B2AR ag, NTR1 ag)
O=C(Nc1ccc(S(=O)(=O)NCc2ccco2)cc1)c1ccc2ccccc2n1	Granule exo inh 98 | Exocytosis CP01 inactive
COc1ccccc1C(=O)Nc1ccccc1SC(=O)c1ccccc1OC	Granule exo inh 91 | Exocytosis CP01 inactive
CN(C)C(=O)COc1ccc2c(-c3ccccc3)cc(=O)oc2c1	none
CO[C@H]1CC[C@@]2(C)[C@@H](CC[C@@H]3[C@@H]2CC[C@@]2(C)[C@H]3C[C@H](C(=O)O)O[C@]23CCCO3)C1	none
CCN(CC(=O)NCc1ccc(Cl)cc1)C(=O)CCOc1ccccc1C	Granule exo inh 80 | Exocytosis CP01 inactive
Cc1cccc(C)c1NC(=O)C(c1ccccc1)n1c(=O)c(-c2ccccc2)nc2ccccc21 (configuration not stated)	none (no result: B2AR ag, NTR1 ag)
Clc1cccc(CN2CCc3c([nH]c4ccccc34)C2)c1	Granule exo inh 58 | Exocytosis CP01 inactive
CCC1Oc2ccc(C)cc2N(CC(=O)N(Cc2ccc(C)o2)C2CCCC2)C1=O (configuration not stated)	Granule exo inh 66 | Exocytosis CP01 inactive
COc1ccc(NC(=O)C(CC(=O)O)Cc2ccc(C)cc2)cc1 (configuration not stated)	none
O=C(NC1CC1)c1ccc(CSCc2ccccc2Cl)o1	none
COc1ccccc1CCN1CCCC(CN(C)CC(C)(C)CO)C1 (configuration not stated)	Granule exo inh 62 | Exocytosis CP01 inactive
Cc1c(C(=O)N(C)C2CCCCC2)sc2ncnc(N3CCN(c4ccccc4F)CC3)c12	Granule exo inh 85 | Exocytosis CP01 inactive
CCOC(=O)c1c(CN2CCN(C)CC2)n(-c2ccccc2)c2cc(Br)c(O)cc12	Granule exo inh 59 | Exocytosis CP01 inactive
COc1cc(CN2CCN(C(c3ccccc3)c3ccccc3)CC2)cc(OC)c1OC	Granule exo inh 64 | Exocytosis CP01 inactive
COC(=O)[C@]12CCCCC=C1N(Cc1ccco1)C(=O)[C@H](CC(=O)N1CCC(c3ccccc3)CC1)C2	none (no result: B2AR ag, NTR1 ag)
Cc1ccc(-c2nnc(-c3ccc(NC(=O)c4ccco4)cc3)o2)cc1	Granule exo inh 88 | Exocytosis CP01 inactive
CC(C)C(NS(=O)(=O)c1cccc(C(F)(F)F)c1)C(=O)N1CCc2ccccc2C1 (configuration not stated)	Granule exo inh 76 | Exocytosis CP01 inactive
CCOc1cccc(CN(C)CC2CCCN(CCc3ccc(Cl)cc3)C2)c1O (configuration not stated)	Granule exo inh 76 | Exocytosis CP01 inactive
Cc1ccc(S(=O)(=O)c2nc(-c3ccco3)oc2SCC(=O)NCC2CCCO2)cc1 (configuration not stated)	Granule exo inh 89 | Exocytosis CP01 inactive
Cc1ccc(-n2cc(CNCCCn3ccnc3C)c(-c3ccc(F)cc3)n2)cc1	Granule exo inh 57 | Exocytosis CP01 inactive
O=C(CCS(=O)(=O)c1ccccc1)OCc1ccc([N+](=O)[O-])cc1	none
c1ccc(OCCN2CCN(C(c3ccccc3)c3ccccc3)CC2)cc1	Granule exo inh 84 | Exocytosis CP01 inactive
COc1ccc(CN(C)CC2CCCN(CCc3ccc(F)cc3)C2)cc1OC (configuration not stated)	Granule exo inh 60 | Exocytosis CP01 inactive
COC(=O)c1cc(NC(=O)CN(c2ccccc2OC)S(=O)(=O)c2ccccc2)ccc1Cl	Granule exo inh 68 | Exocytosis CP01 inactive

Assay outcomes as filed in PubChem.
